From PubChem BioAssay (NCATS)
Several values for one entry are separate records, joined by “and”; a condition that tells them apart may be missing. Equal values may be shown once. Inconclusive results are not listed. Activity calls are given as the source filed them. Unless noted, calls come from the whole dose curve; as a rule, active = well fitted curve in the direction sought with a large enough effect; inconclusive = small, poorly fitted or top-dose-only effect, or another doubt; inactive = no such curve, though single readings can be large; an effect the other way counts as inactive or inconclusive.

Columns and labels:
[1] = Cell Viability - MRC5 (AID 434; calls by dose curve;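 note: potency is the fitted concentration of half-maximal effect; cells exposed to compound for 40 hours at 37 °C; potency reflects cytotoxicity seen as loss of intracellular ATP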); conditions: MRC5 lung fibroblast viability, qHTS
In short: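 ATP luminescence read-out (CellTiter-Glo, 20 min RT) after 40 hr, 37 °C compound exposure of 1500 MRC5 cells/well. Data normalized to DMSO (basal) and 100 uM tamoxifen (100% inhibition); AC50 from standard Hill equation.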

[2] = molecular target: Mitogen-activated protein kinase 10 (Mus musculus) (UniProt Q61831); experiment: JNK3 AlphaScreen Assay (AID 530; active = well fitted curve in either direction with a large enough effect, not every such curve was filed as active;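 note: kinase came from lysate of stimulated human HepG2 cells; signal reports phosphorylation of biotinylated GST-cJun 1-79 at Ser73 with 10 µM ATP; % is set by controls: 0 for no effect and ±100 for the full control effect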); conditions: JNK3 lysate, c-Jun phosphorylation; series mostly up to 57.1 µM
In short: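 Activity was read by AlphaScreen after JNK3-containing HepG2 lysate (cytokine pre-activated) phosphorylated biotinylated GST-cJun with 10 uM ATP at room temperature. Phospho-Ser73 cJun antibody with Protein-A acceptor beads provided detection.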

[3] = Cell Viability - HUV-EC-C (AID 542); conditions: HUV-EC-C endothelial cell viability, qHTS; series mostly up to 92.2 µM;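 note: cells exposed to compound for 40 hours; % is set by controls: 0 for no effect and ±100 for the full control effect; nearly all actives have a fitted effect of over 35% in size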
In short: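 Cells were seeded at 1000 per well and incubated 5 hr at 37 °C before compound addition. After 40 hr at 37 °C, CellTiter-Glo reagent was added for 20 min and luminescence read. AC50 values came from Hill-equation modelling.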

[4] = Cell Viability - Mesenchymal (AID 546); conditions: mesenchymal cells viability, qHTS; series mostly up to 91.7 µM;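 note: cells exposed to compound for 40 hours before reading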
In short: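 Human renal mesenchymal cells (glomerulus-derived), 1000 cells/well, 5 hr 37 °C pre-incubation; compound 40 hr, 37 °C; CellTiter-Glo, 20 min RT; luminescence; AC50 via Hill equation.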

[5] = Cellular Toxicity (caspase-3) HepG2 (AID 654); conditions: HepG2 caspase-3 activation, luminescence, 0% = DMSO only, 100% = tamoxifen; series mostly up to 92.2 µM;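 note: cells exposed to compound for 16 hours before reading; 0% = DMSO alone and 100% = caspase signal from 100 µM tamoxifen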
In short: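 Caspase 3/7 activation in HepG2 is measured as rising luminescence after a 16 hr treatment at 37 °C. Values are scaled between DMSO basal and 100 uM tamoxifen, and AC50 is fitted with the Hill equation.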

[6] = Cellular Toxicity (caspase-3) Jurkat (AID 655); conditions: Jurkat caspase-3 activation, luminescence; caspase-3 activation: at 92.2 µM (top of the series), DMSO = 0%, tamoxifen = 100%;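 note: cells exposed to compound for 16 h at 37 °C before reading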
In short: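 Jurkat cells (5000/well) in complete medium exposed 16 h at 37 C; caspase-3/7 activity read by Caspase-Glo luminescence after 20 min at room temperature. Normalized to DMSO and 100 uM tamoxifen; AC50 from Hill fits.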

[7] = Cellular Toxicity (caspase-3) BJ (AID 658); conditions: BJ fibroblasts, luminescence, normalized: DMSO 0%, staurosporine 100%; series mostly up to 91.7 µM
In short: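 qHTS, BJ fibroblasts, 1000 cells/well; 5 hr preincubation, 16 hr compound, 37 °C; Caspase-Glo 3/7 reagent, 1 hr RT; luminescence. DMSO = 0%, 10 uM staurosporine = 100%. Hill-equation AC50.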

[8] = Cellular Toxicity (caspase-3) H-4-II-E (AID 663); conditions: H-4-II-E rat hepatoma; Potency: caspase-3 activation; series mostly up to 92.2 µM;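 note: cells exposed to compound for 16 hr before readout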
In short: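 H-4-II-E rat hepatoma, 1500 cells/well, 5 hr settle at 37 °C; compound 16 hr, 37 °C, complete medium; Caspase-Glo 3/7, 20 min RT; luminescence. DMSO = 0%, 100 uM tamoxifen = 100%; Hill-equation AC50.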

[9] = Cellular Toxicity (caspase-3) Hek293 (AID 664); conditions: HEK293 caspase-3 activation, DMSO = 0%, 100 µM tamoxifen = 100%; at 92.2 µM (top of the series);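 note: cells exposed to compound for 16 h at 37 °C before readout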
In short: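 qHTS, HEK293 (human embryonic kidney), 16 h cpd exposure in complete medium. Caspase-3/7 activation = luminescence increase; normalized to DMSO/100 uM tamoxifen; Hill-fit AC50.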

[10] = Cellular Toxicity (caspase-3) N2a (AID 665); conditions: N2a cells, luminescence, normalized: DMSO 0%, 10 µM staurosporine 100%; series mostly up to 92.2 µM;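 note: compound exposure lasted 16 h at 37 °C before readout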
In short: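 Caspase-3/7 activation, measured as increased luminescence from aminoluciferin release, is quantified in mouse N2a cells exposed to compounds for 16 h. Values are normalized to DMSO and 10 uM staurosporine, with AC50 derived by Hill modelling.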

[11] = Cellular Toxicity (caspase-3) Renal Proximal Tubule (AID 667); conditions: renal proximal tubule cells; series mostly up to 91.7 µM;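 note: cells exposed to compound for 16 hours at 37 °C before detection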
In short: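 Freshly isolated primary rat kidney proximal tubule cells, 1000/well, treated 16 hr at 37 °C, then Caspase-Glo 3/7 luminescence after 1 hr. Normalized to DMSO and 10 uM staurosporine; AC50 from Hill fit.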

[12] = MultiTox-Fluor Cytotoxicity Assay - LYMP1-003 - Dead Cells (AID 961); conditions: LYMP1-003 lymphoblastoid cells, dead-cell protease fluorescence; series mostly up to 92.2 µM; note: nearly all actives have a fitted effect of over 70% in size
In short: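 Dead-cell protease release, detected as bis-AAF-R110 fluorescence at 485/520 nm, was measured in LYMP1-003 cells after 16 h compound treatment at 37 C. AC50 values came from Hill-modeled qHTS curves normalized to DMSO (0%) and 15 uM tetraoctylammonium bromide (100%).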

[13] = MultiTox-Fluor Cytotoxicity Assay - LYMP1-003 - Live Cells (AID 962); conditions: LYMP1-003 lymphoblastoid cells, MultiTox-Fluor live-cell protease fluorescence; series mostly up to 92.2 µM;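 note: cells exposed to compound for 16 hours at 37 °C; 0% = DMSO only and full loss = 92 µM tetraoctylammonium bromide; cytotoxic hits lower the live-cell protease signal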
In short: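 Acute cytotoxicity is scored as a drop in live-cell protease activity in human lymphoblastoid LYMP1-003 cells after 16 hr compound exposure at 37 C. AC50 values come from Hill-equation modelling of concentration-response data.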

[14] = Cell Viability - LYMP2-013 (AID 970); conditions: LYMP2-013 lymphoblastoid cells viability; series mostly up to 92.2 µM;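 note: cells exposed to compound for 24 h at 37 °C; 0% = DMSO only and full inhibition = tetraoctylammonium bromide control; nearly all actives have a fitted effect of over 55% in size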
In short: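 Cytotoxicity is scored as a concentration-dependent drop in intracellular ATP in human lymphoblastoid cells after 24 hr compound exposure at 37 C. ATP is quantified by luciferase luminescence, and AC50 values come from Hill-equation modeling.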

[15] = molecular target: Peroxisome proliferator-activated receptor gamma (Homo sapiens) (UniProt P37231); experiment: qHTS assay for small molecule agonists of peroxisome proliferator-activated receptor gamma signaling (AID 588536; active = well fitted curve in the direction sought with a large enough effect in the signal ratio, with a control signal flat, not every such curve was filed as active; the % refers to the signal ratio;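 note: 0% = DMSO basal wells and 100% = rosiglitazone at 2 µM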); conditions: HEK293 PPARg-UAS-bla, beta-lactamase ratio, 16 h, percent of rosiglitazone response, DMSO as zero; series mostly up to 76.7 µM
Chain of Peroxisome proliferator-activated receptor gamma (Homo sapiens) (P37231 whole entry, looked up): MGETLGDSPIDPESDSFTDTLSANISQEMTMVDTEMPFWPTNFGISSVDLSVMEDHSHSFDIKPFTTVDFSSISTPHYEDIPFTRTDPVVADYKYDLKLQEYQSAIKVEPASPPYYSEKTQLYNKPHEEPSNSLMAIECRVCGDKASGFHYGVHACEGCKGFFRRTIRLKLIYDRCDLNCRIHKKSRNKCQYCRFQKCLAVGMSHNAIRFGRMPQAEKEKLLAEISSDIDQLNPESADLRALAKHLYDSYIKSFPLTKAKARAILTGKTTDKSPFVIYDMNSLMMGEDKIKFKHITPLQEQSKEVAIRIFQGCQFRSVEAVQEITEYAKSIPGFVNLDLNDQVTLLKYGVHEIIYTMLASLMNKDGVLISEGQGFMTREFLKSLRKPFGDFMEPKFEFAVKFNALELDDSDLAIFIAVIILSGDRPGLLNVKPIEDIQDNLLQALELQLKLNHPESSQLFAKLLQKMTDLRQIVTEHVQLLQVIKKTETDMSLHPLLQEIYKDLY
In short: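 This is an agonist-mode beta-lactamase reporter assay in HEK293 PPAR-gamma-UAS-bla cells with 1% charcoal/dextran FBS. Compound titrations ran 16 h at 37 C before CCF4 detection. EC50 and efficacy are Hill fits scaled to 2 uM rosiglitazone (100%) and DMSO basal.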

[16] = qHTS assay for environmental chemicals that activate the Aryl hydrocarbon Receptor (AhR) signaling pathway (AID 651777); conditions: 1A2-DRE human hepatoma cells, luciferase, 24 h; activation: hits give high values; note: nearly all actives have a fitted effect of over 15% in size; note: potency is the fitted concentration of half-maximal effect; for activation: % of control where 0% means no effect
In short: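 AhR activation is scored as a rise in luciferase from a stable DRE–CYP1A2 promoter construct in human hepatoma cells. Treatment lasts 24 hr at 37 C; detection uses One-Glo after 30 min at room temperature.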

[17] = qHTS assay for cell viability of the p53RE-bla HCT-116 cell line (AID 743292); conditions: p53RE-bla HCT-116 viability, ATP luminescence, 16 h; series mostly up to 95 µM; note: % is set by controls: 0 for no effect and ±100 for the full control effect; nearly all actives have a fitted effect of over 55% in size
In short: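 Quantitative high-throughput format: compounds in DMSO were pinned onto p53RE-bla HCT-116 cells (4,000/well) and incubated 16 h at 37 C. Total intracellular ATP, read by CellTiter-Glo luminescence, reflects viable cell number.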

[18] = molecular target: Nuclear receptor subfamily 1 group I member 2 (Rattus norvegicus) (UniProt Q9R1A7); experiment: qHTS assay for small molecule activators of the rat pregnane X receptor (rPXR) signaling pathway (AID 651751; call rule not given here; note: 0% is about no effect); conditions: rPXR reporter cells, luciferase (One-Glo), 24 h
Chain of Nuclear receptor subfamily 1 group I member 2 (Rattus norvegicus) (Q9R1A7 whole entry, looked up): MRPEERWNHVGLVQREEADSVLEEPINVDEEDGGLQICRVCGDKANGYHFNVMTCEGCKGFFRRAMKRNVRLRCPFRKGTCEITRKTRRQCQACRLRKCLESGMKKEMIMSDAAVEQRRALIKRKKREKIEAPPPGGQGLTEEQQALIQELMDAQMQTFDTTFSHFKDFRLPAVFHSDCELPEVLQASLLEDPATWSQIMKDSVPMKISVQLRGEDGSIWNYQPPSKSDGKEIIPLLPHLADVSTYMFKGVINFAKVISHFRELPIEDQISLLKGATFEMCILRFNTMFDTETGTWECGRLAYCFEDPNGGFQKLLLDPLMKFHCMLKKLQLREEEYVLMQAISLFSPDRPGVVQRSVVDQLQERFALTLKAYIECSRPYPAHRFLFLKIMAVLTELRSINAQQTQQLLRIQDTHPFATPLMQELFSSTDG

[19] = Cellular Toxicity (caspase-3) SK-N-SH (AID 661); conditions: SK-N-SH caspase-3 activation, qHTS; series mostly up to 91.7 µM
In short: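 Cells were seeded and incubated 5 hr at 37 °C, dosed with compound over a concentration range for 16 hr, then given Caspase-Glo 3/7 reagent for 1 hr at room temperature before luminescence reading.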

[20] = qHTS assay for cell viability of HEK293 cells (AID 743288); conditions: ATP luminescence (CellTiter-Glo), 18 h, hits give low values; note: % is set by controls: 0 for no effect and ±100 for the full control effect; nearly all actives have a fitted effect of over 50% in size
In short: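 Steps: plate 2,000 parental HEK293 cells per well; incubate ≥5 h, 37 C; add compounds in DMSO; incubate 18 h, 37 C; add CellTiter-Glo; wait 30 min at room temperature; read luminescence.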

CC(C)[C@]12CC(=O)[C@H](C)[C@H]1C2
inactive: Potency [1] > 92 µM | Potency [2] | Potency [3] | Potency [4] | outcome [5] | caspase-3 activation [6] 0.322% | outcome [7] | Potency [8] | caspase-3 activation [9] -0.456% | outcome [10] | outcome [11] | Potency [12] | outcome [13] | Potency [14] | outcome [15] | activation [16] -0.165% and 1.56% | Potency [17] | max response [18] 2.33% and 6.9%

CCOP(=O)(OCC)OCC
inactive: Potency [1] > 92 µM | Potency [2] | outcome [5] | outcome [7] | Potency [19] | Potency [8] | caspase-3 activation [9] 0.845% | outcome [10] | outcome [11] | Potency [12] | outcome [13] | Potency [14] | outcome [15] | activation [16] -0.171% and -0.669% | max response [20] 5.7% and 3.95% | Potency [17] | max response [18] 0.98% and -0.959%

CCN(CC)N=O
inactive: Potency [1] > 92 µM | Potency [2] | Potency [4] | outcome [5] | caspase-3 activation [6] 1.16% | Potency [19] | Potency [8] | caspase-3 activation [9] 1.39% | outcome [10] | outcome [11] | Potency [12] | outcome [13] | outcome [15] | activation [16] -0.0915% | max response [20] 1.5% | Potency [17] | max response [18] 3.34%

CN(C)c1ccccc1
inactive: Potency [1] > 92 µM | Potency [2] | Potency [4] | outcome [5] | caspase-3 activation [6] 0.927% | outcome [7] | Potency [19] | Potency [8] | caspase-3 activation [9] -0.669% | outcome [10] | outcome [11] | Potency [12] | outcome [13] | Potency [14] | max response [20] 0.461% | Potency [17] | max response [18] -6.91%

c1ccc(OCC2CO2)cc1 (stereo unspecified)
inactive: Potency [1] > 92 µM | Potency [2] | Potency [3] | Potency [4] | outcome [5] | outcome [7] | Potency [19] | Potency [8] | caspase-3 activation [9] 0.633% | outcome [10] | outcome [11] | Potency [12] | outcome [15] | activation [16] 0.197% | max response [20] 5.64% | Potency [17] | max response [18] -1.75%

Clc1cccc2ccccc12
inactive: Potency [1] > 92 µM | Potency [2] | Potency [3] | outcome [5] | caspase-3 activation [6] 0.494% | outcome [7] | Potency [19] | Potency [8] | caspase-3 activation [9] -0.708% | outcome [10] | outcome [11] | Potency [12] | outcome [13] | Potency [14] | activation [16] -0.754% | Potency [17] | max response [18] 3.21%

Cc1ccc(N)cc1N
inactive: Potency [1] > 92 µM | Potency [2] | Potency [3] | Potency [4] | outcome [5] | caspase-3 activation [6] -0.424% | outcome [7] | Potency [19] | Potency [8] | caspase-3 activation [9] 0.128% | outcome [10] | outcome [11] | Potency [12] | outcome [13] | Potency [14] | outcome [15] | max response [20] 6.42% and -0.208% | max response [18] 12.5% and 3.01%
active: Potency [16] 44.7 µM

Cl/C=C/Cl
inactive: Potency [1] > 92 µM | Potency [2] | Potency [3] | Potency [4] | outcome [5] | caspase-3 activation [6] -1.85% | outcome [7] | Potency [19] | caspase-3 activation [9] -0.612% | outcome [10] | Potency [12] | outcome [13] | Potency [14] | activation [16] 0.896% | max response [20] -15.8% | Potency [17] | max response [18] -3.34%

Cc1ccc2c(C)cccc2c1
inactive: Potency [1] > 92 µM | Potency [2] | Potency [3] | Potency [4] | outcome [7] | Potency [8] | outcome [10] | outcome [11] | Potency [12] | outcome [13] | Potency [14] | outcome [15] | activation [16] -0.533% | max response [20] 11.2% | Potency [17] | max response [18] -3.71%

CCCCC(=O)Cl
inactive: Potency [1] > 92 µM | Potency [2] | Potency [3] | Potency [4] | outcome [5] | caspase-3 activation [6] 1.28% | Potency [19] | Potency [8] | caspase-3 activation [9] -0.249% | outcome [10] | outcome [11] | Potency [12] | outcome [13] | Potency [14] | max response [20] 5.94% | max response [18] 6.67%

CCCCC#N
inactive: Potency [1] > 92 µM | Potency [2] | Potency [3] | outcome [5] | caspase-3 activation [6] 0.125% | outcome [7] | Potency [19] | Potency [8] | caspase-3 activation [9] -1.9% | outcome [10] | outcome [11] | Potency [12] | outcome [13] | Potency [14] | activation [16] 1.07% | Potency [17] | max response [18] -0.572%

C=CC(=O)OCCN(C)C
inactive: Potency [1] > 92 µM | Potency [2] | Potency [3] | Potency [4] | caspase-3 activation [6] 1.53% | Potency [19] | Potency [8] | outcome [10] | Potency [12] | outcome [13] | Potency [14] | outcome [15] | activation [16] 0.563% | Potency [17] | max response [18] 2.48%

CC1CC(=O)O1 (stereo unspecified)
inactive: Potency [1] > 92 µM | Potency [2] | Potency [4] | outcome [5] | caspase-3 activation [6] -1.79% | outcome [7] | Potency [19] | Potency [8] | caspase-3 activation [9] -0.671% | outcome [10] | outcome [11] | Potency [12] | Potency [14] | outcome [15] | activation [16] 0.52% | max response [20] -7.61% | Potency [17] | max response [18] 0.366%
